This is an account of results in PubChem BioAssay AID488890 (Southern Research Specialized Biocontainment Screening …, 2010).

The campaign covered roughly 320,000 compounds. About 1,300 (0.41%) were called active. Roughly 3% stayed inconclusive and do not appear here. No rule for the calls is given here. Only a sample is shown. Entries with a potency or affinity are not part of this list.

This assay is described as follows: growth inhibition of non-replicating M. tuberculosis (AID 488890).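 Also: plate controls were DMSO cells for no effect and high antibiotic wells for full effect.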 To be noted: Mycobacterium tuberculosis non-replicating, at 25 µM, stronger effect = higher value.
One may read the inhibition as the drop in the measured response relative to a control, in per cent. For `CC(C)CN(C(=O)COC(=O)c1ccccn1)c1c(N)n(Cc2ccccc2)c(=O)[nH]c1=O`, the inhibition was -2.29%. On to `C=CCOc1ccc(C2CC(C)=NN2c2ccccc2)cc1` (configuration not stated), for which the inhibition worked out at 35.9%. The result for `CCOC(=O)C1=NN(c2ccccc2)C(c2ccccc2)CC1=O` (configuration not stated) reads 12.4%; that for `Cc1ccc(C)c(S(=O)(=O)N2CCN(C(=O)CCC(=O)NCc3ccc(Cl)cc3)CC2)c1`, 6.7%; that for `NC(=O)c1ccc(NC(=O)COC(=O)C2CC(=O)N(Cc3ccccc3)C2)cc1` (configuration not stated), -1.36%. The result for `Cc1nn2c(NCCCN(C)C)c3c(nc2c1-c1ccccc1)CCCC3` reads 73.4%; that for `Cc1nn2c(NCCCN(C)C)c3c(nc2c1-c1ccccc1)CCC3`, -10.7%. As to `CCO/C=C1/C(=O)N(C(C)=O)c2ccccc21`, the inhibition was -5.81%. `COc1ccccc1-c1nnc(-c2ccc(N3CCOCC3)cc2)o1`: the inhibition is 18.5%. The result for `COc1ccc(-c2nnc(-c3ccc(F)cc3)o2)cc1` reads 76.7%; that for `Fc1ccc(-c2nnc(-c3ccc(Cl)cc3)o2)cc1`, 72.1%. The result for `c1ccc(-c2nnc(-c3ccccc3)o2)cc1` reads 66.5%. The result for `Cc1cccc(-c2nnc(-c3ccccc3)o2)c1` reads 79.9%; that for `COc1ccc(-c2nnc(-c3cccs3)o2)cc1OC`, 60.7%; that for `Cc1ccc(-c2nnc(-c3ccccc3Br)o2)cc1`, 78.7%. With `CN(C)c1ccc(-c2nnc(-c3cccs3)o2)cc1`, the inhibition was found to be 48.7%. Regarding `Cc1cc(=O)oc2ccc(OC(C)C(=O)O)cc12` (configuration not stated), the inhibition was -4.21%. The result for `Cn1cc(C(=O)C(=O)N2CCCC2)c2ccccc21` reads -3.83%; that for `Cc1nc(N/N=C/c2ccccc2)nc(N(C)c2ccccc2)c1[N+](=O)[O-]`, -0.99%. The result for `CC(=O)Nc1ccc(Nc2nc(C)c([N+](=O)[O-])c(N(C)c3ccccc3)n2)cc1` reads 71.5%; that for `CC(=O)c1cccc(OCc2cc(C(=O)NCc3nc(C)c(C)s3)no2)c1`, -3.04%; that for `COc1ccc(NC(=O)COc2ccc(C(=O)NCc3cccnc3)cc2OC)cc1`, 10.8%. The result for `O=C(O)c1c2c(nc3ccccc13)-c1ccccc1CC2` reads -7.78%; that for `O=C(OCC(=O)N1CCCCC1)c1ccc2ccccc2n1`, 50%; that for `O=C(OCC(=O)N1CCN(c2ccccc2)CC1)c1ccc(Cl)nc1`, 60.4%. With `O=C(OCC(=O)N1CCN(c2ccccc2)CC1)c1ccccn1`, the inhibition is -2.7%. The result for `O=C(OCC(=O)N1CCCC1)c1cnc(Cl)c(Cl)c1` reads 7.3%; that for `Clc1ccc(N2CCN(c3ccnc(Cl)n3)CC2)cc1`, 53%; that for `COCCCNC(=O)c1c(N)n(-c2ccc3c(c2)OCO3)c2nc3ccccc3nc12`, -12.5%.

Consider `O=C(NC1CCCCC1)c1cc(-c2ccc(Cl)cc2)on1`, for which the inhibition was -0.38%. In the case of `O=C(Nc1ccccc1)c1cccc2c(Br)cccc12`, the inhibition is -8.76%.

As to `CCc1ccc(/C(C)=N/NC(=O)c2ccccn2)cc1`, the inhibition stood at 27%.

Turning to `Cc1ccc(N=CC2=C(O)CC(c3ccccc3Cl)CC2=O)cc1` (configuration not stated), the inhibition is 2.23%.

Take `O=C(Nc1ccc(Br)cc1F)c1sccc1-n1cccc1`: the inhibition is 0.35%. The result for `COc1ccccc1C(=O)Nc1c2c(nn1-c1ccc([N+](=O)[O-])cc1)CS(=O)(=O)C2` reads -26.7%. The result for `CC(=O)Oc1ccc([C@@H]2COc3c(ccc4c3C=CC(C)(C)O4)C2)c(OC(C)=O)c1` reads -2.73%. The result for `CC1=CC2=NC(=O)/C(=C/c3cccs3)C(=N)N2O1` reads -5.09%. `COc1cc(/C=C2\C(=N)N3N=CSC3=NC2=O)cc(Br)c1OC(=O)c1ccco1`: the inhibition was -3.1%.

Turning to `COc1cc(/C=C2/C(=N)N3OC(C)=CC3=NC2=O)ccc1OCCOc1ccc(C)cc1`, the inhibition is -6.61%. As to `CC(=O)Nc1ccc(OCCOc2ccc(/C=C3/C(=N)N4C=CSC4=NC3=O)cc2)cc1`, the inhibition came to 2.76%. The result for `O=C1CN(C(=O)c2cccc(Br)c2)c2ccccc2N1` reads -8.78%.

Turning to `Cc1nnc(NC(=O)CCC(=O)N2CCN(CCOc3cccc4ccccc34)CC2)s1`, the inhibition was determined as 16.7%.

Consider `CCCCOC(=O)Nc1cc(C(=O)OC)ccc1C(=O)OC`, for which the inhibition was 18.2%. For the compound `N#Cc1ccc(OCC(=O)Nc2nc(-c3ccncc3)cs2)cc1`, the inhibition was determined as 10%. `Cc1c([N+](=O)[O-])c([N+](=O)[O-])nn1CC(=O)NCc1cccnc1`: the inhibition stood at 6.05%.

With `Cn1c(=O)c2c(SCCN3CCOCC3)nc(C3CCCC3)nc2n(C)c1=O`, the inhibition was 19.1%. The result for `COc1cc(C(=O)N/N=C/c2ccsc2C)cc(OC)c1OC` reads 0.65%. With `CCOc1ccc(C(=O)N/N=C/c2cc([N+](=O)[O-])cs2)cc1`, the inhibition was determined as 69.5%. The result for `COc1ccc(CC(=O)OCc2cc(=O)n3cc(Br)ccc3n2)cc1OC` reads 13.9%; that for `CCOc1ccc(CC(=O)OCc2cc(=O)n3cc(Br)ccc3n2)cc1`, 50.5%; that for `Cc1onc(-c2ccccc2)c1C(=O)OCc1nnc(-c2ccc([N+](=O)[O-])cc2)o1`, 48%. `O=C(OCc1nnc(-c2ccccc2)o1)c1ccc([N+](=O)[O-])o1`: the inhibition was 64.9%. The result for `CC(=O)OCc1nc2ccccc2s1` reads -0.84%. Regarding `O=C(OCc1nnc(-c2ccccc2)o1)c1ccccc1`, the inhibition was 73.8%. In the case of `O=C(OCc1nnc(-c2ccccc2)o1)c1cccnc1Cl`, the inhibition is 6.83%.

With `CCOC(=O)c1ccc(Cn2c(-c3ccccc3)nnc2-c2ccccc2)o1`, the inhibition came to 11.2%.

Regarding `CCOC(=O)Nc1nc2ccccc2s1`, the inhibition was -2.43%. The result for `CCOC(=O)c1cccc(COC(=O)c2cccc(-c3nnc(-c4ccccc4)o3)c2)c1` reads 18.4%. For the compound `Cc1cc(C(=O)CSc2nc3ccc(Cl)cc3[nH]2)c(C)n1Cc1ccco1`, the inhibition was 13.9%. The result for `COc1ccc(CN2C(=O)c3cccnc3C2Nc2ccc(C)cc2)cc1` (configuration not stated) reads 27%; that for `CN(CC(=O)NCc1ccccc1Cl)S(=O)(=O)c1ccc2c(c1)n(C)c(=O)c(=O)n2C`, -4.13%; that for `CCOC(=O)CC(=O)COc1nc2cc3c(nc2o1)CCCC3`, -11.4%. The result for `NCCCC[C@H](NC(=O)C1CCNCC1)c1nnc(CN)o1` reads -30.9%; that for `CCC/C(=C1/c2ccccc2C(=O)N1c1ccccc1)c1cnc(OC)nc1`, 24.1%. The result for `COc1ccc(CN2CCN(c3ccccc3OC)CC2)cc1OC` reads -6.29%. With `O=C(COC(=O)c1ccc(Br)o1)Nc1nc2ccccc2s1`, the inhibition came out at 71.5%. The result for `Nc1ccc(C(=O)OCc2nc3ccccc3s2)cc1` reads 68.4%; that for `COc1ccc(C2=NOC(C(=O)N(C)Cc3ccccc3)C2)cc1` (configuration not stated), 48.3%. `O=C(c1ccc(F)cc1)C(Cc1ccccc1)N1CCCCC1` (configuration not stated): the inhibition was determined as 63.6%. The result for `Cc1ccn2c(=O)cc(C)nc2c1` reads 4.9%. The result for `Cc1cc(=O)n2ccsc2n1` reads 0.97%; that for `CCOc1ccc(N(CC(=O)N2CCN(c3ccc(F)cc3)CC2)S(=O)(=O)c2c(C)noc2C)cc1`, 21.6%.
